Data published in PubChem BioAssay AID1159580 (chemical genetic matrix, 2015).
“And” between values parts separate entries of the source, which are not always exact repeats. Equal values may be shown once. Out of some 5,500 compounds screened, about 2,000 (36%) were called active. Inconclusive results (about 18%) are left out. Cut-off read from the data, not from the text of the source: active = normalized growth mostly below about 0.91 (no sharp cut-off); inconclusive = no clear call, values can overlap the other calls; inactive = mostly above about 0.92. The list shows a part of the results.

Test: chemical genetic growth profiling, strain panel (AID 1159580);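 note: tested at 20 µM; growth read once vehicle control cultures reached saturation at 30 °C; 1 = growth at the plate median or of vehicle wells; lower values mean less growth of the strain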
Settings: S. cerevisiae deletion strains, growth OD
[1] = locus YAL013W, strain DEP1, stronger effect = lower value
[2] = locus YBR229C, strain ROT2, stronger effect = lower value
[3] = locus YCL061C, strain MRC1, stronger effect = lower value
[4] = locus YDL101C, strain DUN1, stronger effect = lower value
[5] = locus YEL061C, strain CIN8, stronger effect = lower value
[6] = locus YHR030C, strain SLT2, stronger effect = lower value
[7] = locus YJL187C, strain SWE1, stronger effect = lower value
[8] = locus YJR043C, strain POL32, stronger effect = lower value
[9] = locus YJR075W, strain HOC1, stronger effect = lower value
[10] = locus YLR039C, strain RIC1, stronger effect = lower value
[11] = locus YLR262C, strain YPT6, stronger effect = lower value
[12] = locus YMR307W, strain GAS1, stronger effect = lower value
[13] = locus YNL128W, strain TEP1, stronger effect = lower value
[14] = locus YPL241C, strain CIN2, stronger effect = lower value

Measured: normalized growth

COc1ccc(/C=C2\CC/C(=C\c3ccc(OC)c(OC)c3)C2=O)cc1OC
inactive: [1] 0.988 | [2] 0.998 | [3] 0.996 | [4] 0.974 | locus YDL134C, strain PPH21, stronger effect = lower value 1.02 | locus YDR150W, strain NUM1, stronger effect = lower value 0.904 | [5] 0.986 | locus YGR078C, strain PAC10, stronger effect = lower value 0.978 | locus YGR229C, strain SMI1, stronger effect = lower value 1 | [6] 0.902 | locus YHR087W, strain rtc3, stronger effect = lower value 0.977 | [7] 1.01 | [8] 0.966 | [9] 1.03 | [10] 0.936 | locus YLR058C, strain SHM2 (second series), stronger effect = lower value 1.01 | locus YLR085C, strain ARP6, stronger effect = lower value 0.989 | [11] 0.964 | locus YML094W, strain GIM5, stronger effect = lower value 1.03 | locus YMR219W, strain ESC1, stronger effect = lower value 0.995 | locus YMR263W, strain SAP30, stronger effect = lower value 0.973 | [12] 0.817 | [13] 0.997 | locus YNL153C, strain GIM3, stronger effect = lower value 0.989 | locus YNL298W, strain CLA4 (second series), stronger effect = lower value 0.987 | locus YNL322C, strain KRE1, stronger effect = lower value 0.999 | locus YNR030W, strain Alg12, stronger effect = lower value 0.974 | locus YPL055C, strain LGE1, stronger effect = lower value 0.907 | [14] 0.974 | locus YPR135W, strain CTF4, stronger effect = lower value 0.919

COc1ccc2c(c1)OC/C(=C/c1ccc(OC)c(OC)c1)C2=O
0.733 (active) and 0.959 (inactive): locus YJL095W, strain BCK1, stronger effect = lower value
active: locus YAL026C, strain drs2, stronger effect = lower value 0.891 | locus YBR009C, strain hhf1, stronger effect = lower value 0.803 | locus YBR023C, strain chs3, stronger effect = lower value 0.882 | locus YBR231C, strain swc5, stronger effect = lower value 0.88 | locus YCL011C, strain gbp2, stronger effect = lower value 0.905 | locus YCL016C, strain dcc1, stronger effect = lower value 0.856 | [3] 0.887 | locus YCL069W, strain vba3, stronger effect = lower value 0.873 | locus YDR137W, strain rgp1, stronger effect = lower value 0.682 | locus YDR162C, strain NBP2, stronger effect = lower value 0.833 | locus YDR318W, strain mcm21, stronger effect = lower value 0.894 | locus YDR335W, strain msn5, stronger effect = lower value 0.899 | locus YDR392W, strain spt3, stronger effect = lower value 0.212 | locus YDR502C, strain sam2, stronger effect = lower value 0.893 | locus YEL003W, strain gim4, stronger effect = lower value 0.893 | locus YEL061C, strain CIN8 (second series), stronger effect = lower value 0.863 | [5] 0.911 | locus YER155C, strain BEM2 (second series), stronger effect = lower value 0.625 | locus YGL086W, strain mad1, stronger effect = lower value 0.9 | locus YGL240W, strain doc1, stronger effect = lower value 0.852 | locus YGL253W, strain hxk2, stronger effect = lower value 0.764 | locus YHR129C, strain ARP1, stronger effect = lower value 0.867 | locus YHR142W, strain chs7, stronger effect = lower value 0.668 | locus YIL066C, strain RNR3, stronger effect = lower value 0.832 | locus YJL095W, strain BCK1 (second series), stronger effect = lower value 0.864 | locus YJL164C, strain tpk1, stronger effect = lower value 0.852 | locus YJL166W, strain qcr8, stronger effect = lower value 0.756 | locus YKL160W, strain elf1, stronger effect = lower value 0.758 | locus YKR001C, strain vps1, stronger effect = lower value 0.861 | locus YLL001W, strain dnm1, stronger effect = lower value 0.845 | locus YLR027C, strain aat2, stronger effect = lower value 0.914 | locus YLR221C, strain rsa3, stronger effect = lower value 0.886 | locus YLR262C, strain YPT6 (second series), stronger effect = lower value 0.682 | locus YLR268W, strain sec22, stronger effect = lower value 0.852 | locus YLR320W, strain mms22, stronger effect = lower value 0.71 | locus YLR330W, strain CHS5, stronger effect = lower value 0.838 | locus YLR418C, strain cdc73, stronger effect = lower value 0.621 | locus YMR058W, strain fet3, stronger effect = lower value 0.87 | locus YMR205C, strain PFK2, stronger effect = lower value 0.68 | locus YNL071W, strain lat1, stronger effect = lower value 0.38 | locus YNL307C, strain MCK1, stronger effect = lower value 0.412 | locus YOR083W, strain WHI5, stronger effect = lower value 0.852 | locus YOR106W, strain vam3, stronger effect = lower value 0.842 | locus YOR184W, strain ser1, stronger effect = lower value 0.805 | locus YOR270C, strain vph1, stronger effect = lower value 0.686 | locus YOR290C, strain snf2, stronger effect = lower value 0.813 | locus YPL051W, strain arl3, stronger effect = lower value 0.852 | locus YPL078C, strain atp4, stronger effect = lower value 0.793 | locus YPL106C, strain sse1, stronger effect = lower value 0.841 | locus YPL240C, strain hsp82, stronger effect = lower value 0.87 | locus YPR163C, strain tif3, stronger effect = lower value 0.726
0.838 (active) and 0.944 (inactive): [6]
inactive: [1] 1.01 | locus YAL021C, strain ccr4, stronger effect = lower value 0.997 | locus YAL030W, strain snc1, stronger effect = lower value 0.986 | locus YBL061C, strain skt5, stronger effect = lower value 1 | locus YBR021W, strain FUR4, stronger effect = lower value 0.873 | locus YBR171W, strain sec66, stronger effect = lower value 0.978 | [2] 0.981 | locus YBR279W, strain paf1, stronger effect = lower value 0.946 | locus YCL029C, strain bik1, stronger effect = lower value 0.943 | locus YCR088W, strain abp1, stronger effect = lower value 0.98 | locus YDL005C, strain med2, stronger effect = lower value 1.02 | locus YDL035C, strain GPR1, stronger effect = lower value 0.978 | locus YDL040C, strain nat1, stronger effect = lower value 0.974 | locus YDL074C, strain BRE1, stronger effect = lower value 0.928 | [4] 0.95 | locus YDL185W, strain tfp1, stronger effect = lower value 0.987 | locus YDL192W, strain arf1, stronger effect = lower value 0.944 | locus YDR001C, strain nth1, stronger effect = lower value 0.983 | locus YDR069C, strain doa4, stronger effect = lower value 1.01 | locus YDR101C, strain arx1, stronger effect = lower value 0.963 | locus YDR159W, strain sac3, stronger effect = lower value 0.874 | locus YDR195W, strain ref2 1.1 | locus YDR297W, strain sur2, stronger effect = lower value 0.943 | locus YDR334W, strain swr1, stronger effect = lower value 0.974 | locus YDR388W, stronger effect = lower value 0.958 | locus YEL037C, strain rad23, stronger effect = lower value 0.984 | locus YER015W, strain faa2, stronger effect = lower value 0.936 | locus YER016W, strain bim1, stronger effect = lower value 1.03 | locus YER110C, stronger effect = lower value 0.945 | locus YER111C, strain swi4, stronger effect = lower value 1.01 | locus YER155C, strain BEM2, stronger effect = lower value 0.962 | locus YER167W, strain BCK2, stronger effect = lower value 0.947 | locus YFR010W, strain ubp6, stronger effect = lower value 0.986 | locus YGL078C, strain dbp3, stronger effect = lower value 0.976 | locus YGL167C, strain pmr1, stronger effect = lower value 1.06 | locus YGL173C, strain kem1, stronger effect = lower value 0.984 | locus YGL227W, strain vid30, stronger effect = lower value 0.986 | locus YGL248W, strain PDE1, stronger effect = lower value 0.916 | locus YGR135W, strain pre9, stronger effect = lower value 0.914 | locus YGR252W, strain gcn5, stronger effect = lower value 0.799 | locus YHR013C, strain ard1, stronger effect = lower value 0.862 | locus YHR027C, strain rpn1, stronger effect = lower value 0.979 | locus YHR079C, strain IRE1 (second series), stronger effect = lower value 0.979 | locus YHR079C, strain IRE1, stronger effect = lower value 0.952 | locus YHR094C, strain hxt1, stronger effect = lower value 0.969 | locus YHR200W, strain rpn10, stronger effect = lower value 0.969 | locus YIL073C, strain SPO22, stronger effect = lower value 0.833 | locus YIL125W, strain kgd1, stronger effect = lower value 0.973 | locus YIR030C, strain dcg1, stronger effect = lower value 0.978 | locus YJL092W, strain hpr5, stronger effect = lower value 0.97 | locus YJL115W, strain asf1, stronger effect = lower value 0.98 | locus YJL129C, strain trk1, stronger effect = lower value 0.929 | locus YJL134W, strain LCB3, stronger effect = lower value 0.996 | locus YJL154C, strain vps35, stronger effect = lower value 0.993 | locus YJL168C, strain set2, stronger effect = lower value 0.965 | locus YJL187C, strain SWE1 (second series), stronger effect = lower value 0.937 | [7] 0.973 | [8] 0.915 | locus YJR066W, strain TOR1, stronger effect = lower value 0.903 | [9] 0.955 | locus YKL009W, strain mrt4, stronger effect = lower value 0.973 | locus YKL068W, stronger effect = lower value 1.02 | locus YKL085W, strain MDH1 (second series), stronger effect = lower value 0.98 | locus YKL085W, strain MDH1, stronger effect = lower value 0.98 | locus YKL190W, strain CNB1, stronger effect = lower value 0.982 | locus YKR026C, strain gcn3, stronger effect = lower value 0.984 | locus YKR091W, strain srl3, stronger effect = lower value 0.979 | locus YLL026W, stronger effect = lower value 0.979 | locus YLL041C, strain sdh2, stronger effect = lower value 1.01 | [10] 0.727 | locus YLR058C, strain SHM2, stronger effect = lower value 0.949 | locus YLR102C, strain apc9, stronger effect = lower value 0.974 | locus YLR113W, strain HOG1, stronger effect = lower value 0.933 | locus YLR258W, strain gsy2, stronger effect = lower value 0.915 | [11] 0.805 | locus YLR342W, strain FKS1 (second series), stronger effect = lower value 0.809 | locus YLR342W, strain FKS1, stronger effect = lower value 0.92 | locus YLR357W, strain rsc2, stronger effect = lower value 0.985 | locus YLR370C, strain arc18, stronger effect = lower value 0.962 | locus YLR371W, strain rom2, stronger effect = lower value 0.951 | locus YLR384C, strain iki3, stronger effect = lower value 1 | locus YML016C, strain PPZ1, stronger effect = lower value 0.989 | locus YML032C, strain rad52, stronger effect = lower value 0.955 | locus YML120C, strain ndi1, stronger effect = lower value 0.979 | locus YML124C, strain tub3, stronger effect = lower value 0.982 | locus YMR078C, strain ctf18, stronger effect = lower value 0.981 | locus YMR125W, strain sto1, stronger effect = lower value 0.966 | locus YMR129W, stronger effect = lower value 0.996 | locus YMR223W, strain ubp8, stronger effect = lower value 0.941 | locus YMR231W, strain pep5, stronger effect = lower value 0.984 | [12] 0.955 | locus YNL067W, strain RPL9B, stronger effect = lower value 0.931 | [13] 0.96 | locus YNL183C, strain NPR1, stronger effect = lower value 0.9 | locus YNL209W, strain ssb2, stronger effect = lower value 0.967 | locus YNL233W, strain BNI4, stronger effect = lower value 0.873 | locus YNL248C, strain rpa49, stronger effect = lower value 0.935 | locus YNL250W, strain rad50, stronger effect = lower value 0.98 | locus YNL271C, strain bni1, stronger effect = lower value 0.971 | locus YNL298W, strain CLA4, stronger effect = lower value 0.93 | locus YNL322C, strain KRE1 (second series), stronger effect = lower value 0.98 | locus YNR049C, strain mso1, stronger effect = lower value 0.978 | locus YNR052C, strain pop2, stronger effect = lower value 0.964 | locus YOL006C, strain TOP1, stronger effect = lower value 0.724 | locus YOL012C, strain htz1 0.627 | locus YOL147C, strain pex11, stronger effect = lower value 0.956 | locus YOR001W, strain rrp6, stronger effect = lower value 0.955 | locus YOR061W, strain CKA2, stronger effect = lower value 0.979 | locus YOR069W, strain VPS5, stronger effect = lower value 1 | locus YOR070C, strain gyp1, stronger effect = lower value 0.929 | locus YOR080W, strain dia2, stronger effect = lower value 0.986 | locus YOR136W, strain idh2, stronger effect = lower value 0.967 | locus YOR144C, strain elg1, stronger effect = lower value 0.976 | locus YOR231W, strain MKK1, stronger effect = lower value 0.921 | locus YOR265W, strain rbl2, stronger effect = lower value 0.954 | locus YOR316C, strain cot1, stronger effect = lower value 0.967 | [14] 0.994 | locus YPL256C, strain CLN2, stronger effect = lower value 0.972 | locus YPR119W, strain clb2, stronger effect = lower value 0.994 | locus YPR141C, strain kar3, stronger effect = lower value 0.996 | locus YPR167C, strain met16, stronger effect = lower value 0.952 | strain wtn01, stronger effect = lower value 0.936
